From PubChem BioAssay (NCATS) come the findings set out here.

“And” between values parts separate entries of the source, which are not always exact repeats. Equal values may be shown once. Unmarked numbers belong to inactive results. Inconclusive results are not listed. The source made the active and inactive calls. Unless noted, the call rests on the fitted dose curve; in most records, active means well fitted curve in the direction sought with a large enough effect; inconclusive means small, poorly fitted or top-dose-only effect, or another doubt; inactive means no such curve, though single readings can be large; an effect the other way counts as inactive or inconclusive.

Test [1] can be described thus: Cell Viability - Jurkat (AID 426;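 active means dose-dependent loss of cell ATP signal giving a full or clear fitted curve, ranked by lower potency value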;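 further: potency means the concentration at half of the fitted maximal effect; cells exposed to compound for 40 hours at 37 °C before ATP read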). Conditions: qHTS. In short, it runs like this: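 Luminescent ATP read-out (CellTiter-Glo, 20 min at room temperature) after 40 hr compound exposure at 37 °C of Jurkat E6-1 cells, 5000/well. Decreased ATP taken as cytotoxicity; AC50 from standard Hill equation.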
Test [2] has as its target Mitogen-activated protein kinase 10 (Mus musculus) (UniProt Q61831). Description: JNK3 AlphaScreen Assay (AID 530; active means well fitted curve in either direction with a large enough effect, not every such curve was filed as active;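 further: kinase came from lysate of stimulated human HepG2 cells; signal reports phosphorylation of biotinylated GST-cJun 1-79 at Ser73 with 10 µM ATP; on the % scale 0 is the no-effect control and ±100 the full control effect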). Conditions: JNK3 lysate, c-Jun phosphorylation; series mostly up to 57.1 µM. An outline of the steps:
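Kinase buffer: 20 mM Tris-HCl pH 7.6, 10 mM MgCl2, 1 mM DTT, 0.1 mM Na3VO4, 0.01% Tween-20; ATP 10 uM. Substrate biotin-GST-cJun(1-79), enzyme from activated HepG2 lysates. Detection by Ser73 phospho-antibody AlphaScreen.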

Test [3] can be described thus: Cell Viability - H-4-II-E (AID 543).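 Further: cells exposed to compound for 40 hours; on the % scale 0 is the no-effect control and ±100 the full control effect; nearly all actives have a fitted effect of over 35% in size.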 Conditions: H-4-II-E rat hepatoma viability; series mostly up to 92.2 µM. In short, it runs like this: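 qHTS, rat hepatoma H-4-II-E, 1500 cells/well; 40 hr compound exposure, 37 °C; CellTiter-Glo ATP luminescence after 20 min RT; AC50 by standard Hill fit.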
For test [4], the target named is Cytochrome P450 3A4 (Homo sapiens) (UniProt P08684). The test can be described thus: qHTS Assay for Inhibitors and Substrates of Cytochrome P450 3A4 (AID 884). Further: on the % scale 0 is the no-effect control and ±100 the full control effect; nearly all actives have a fitted effect of over 50% in size. To be noted: recombinant CYP3A4, Luciferin-PPXE luminescence; series mostly up to 57.1 µM. In short, it runs like this: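 Luminescent readout of luciferin produced by CYP3A4 (20 nM) dealkylation of Luciferin-PPXE, 25 uM (its KM). NADPH-driven reaction ran 60 min at RT after 10 min compound preincubation; data scaled to 57 uM ketoconazole as 100% inhibition.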
Sequence of Cytochrome P450 3A4 (Homo sapiens) (P08684 whole entry, looked up): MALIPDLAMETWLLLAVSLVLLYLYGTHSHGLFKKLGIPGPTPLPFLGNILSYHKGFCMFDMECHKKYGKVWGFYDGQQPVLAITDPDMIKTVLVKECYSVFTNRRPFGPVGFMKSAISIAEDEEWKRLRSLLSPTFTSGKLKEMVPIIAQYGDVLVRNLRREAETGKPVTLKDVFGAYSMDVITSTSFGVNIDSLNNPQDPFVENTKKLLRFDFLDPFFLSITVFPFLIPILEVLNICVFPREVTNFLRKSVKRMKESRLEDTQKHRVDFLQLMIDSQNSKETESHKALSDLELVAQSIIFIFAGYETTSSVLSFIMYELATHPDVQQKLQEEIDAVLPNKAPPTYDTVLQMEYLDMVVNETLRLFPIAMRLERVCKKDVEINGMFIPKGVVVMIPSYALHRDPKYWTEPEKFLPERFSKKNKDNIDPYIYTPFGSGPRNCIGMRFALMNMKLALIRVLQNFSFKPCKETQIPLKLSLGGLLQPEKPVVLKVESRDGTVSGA
On the technique in general: Quantitative high-throughput screening tests each substance at several concentrations.

A short description of test [5]: Cell Viability - LYMP2-001 (AID 921).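 Further: 0% = DMSO only and full inhibition = tetraoctylammonium bromide control wells; nearly all actives have a fitted effect of over 70% in size.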 To be noted: LYMP2-001 lymphoblastoid cell viability; series mostly up to 92.2 µM. An outline of the steps:
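Cellular ATP loss read by luciferase luminescence after 24 h compound exposure at 37 C in complete medium. LYMP2-001 lymphoblastoid cells, 2500/well; qHTS concentration-response data fitted with Hill equation for AC50.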

Test [6] in a line: MultiTox-Fluor Cytotoxicity Assay - LYMP1-002 - Dead Cells (AID 960).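 Further: 0% = DMSO and 100% = tetraoctylammonium bromide; nearly all actives have a fitted effect of over 60% in size.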 Conditions: LYMP1-002 lymphoblastoid cells, dead-cell protease fluorescence; series mostly up to 46.1 µM. An outline of the steps: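 Readout: fluorescence at 485/520 from cell-impermeant bis-AAF-R110 cleaved by proteases leaking from damaged cells. LYMP1-002 lymphoblastoid line, 16 hr compound treatment at 37 C, concentration-response in qHTS format; Hill-equation AC50 values.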

A short description of test [7]: Cell Viability - LYMP2-024 (AID 988).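 Further: cells exposed to compound for 24 hr at 37 °C; plate controls were DMSO only for no effect and 92 µM tetraoctylammonium bromide for full effect; nearly all actives have a fitted effect of over 60% in size.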 To be noted: LYMP2-024 lymphoblastoid cell viability; series mostly up to 92.2 µM. In short, it runs like this:
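ATP-based luminescence (CellTiter-Glo, 30 min RT) after 24 h compound exposure at 37 C of 2500 lymphoblastoid cells/well; decrease in ATP taken as cytotoxicity. qHTS concentration-response fitted to standard Hill equation for AC50.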

For test [8], the target named is Estrogen receptor (Homo sapiens) (UniProt P03372). The test can be described thus: qHTS assay for small molecule antagonists of estrogen receptor alpha signaling (AID 588513; active means well fitted curve in the direction sought with a large enough effect in the signal ratio, with a control signal flat, not every such curve was filed as active; the % refers to the signal ratio; further: on the % scale 0 is the no-effect control and ±100 the full control effect). To be noted: ER-alpha-UAS-bla HEK293, beta-lactamase ratio, antagonist mode; series mostly up to 76.9 µM. In short, it runs like this:
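Antagonist mode: inhibition of 0.5 nM 17-beta-estradiol-driven beta-lactamase reporter in HEK 293 ER-alpha-UAS-bla cells, 18 h at 37C, CCF4 readout after 2 h at RT. Normalised to estradiol and DMSO; titration fitted to Hill.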

The target in test [9] is Bile acid receptor (Homo sapiens) (UniProt Q96RI1). The test can be described thus: qHTS assay for small molecule agonists of farnesoid X receptor signaling (AID 588527; calls by dose curve;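 further: 0% = vehicle basal and 100% = reference agonist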). Conditions: HEK293T FXR-UAS-bla, beta-lactamase ratio, 16 h; stronger effect = higher value. An outline of the steps: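 Read-out: beta-lactamase reporter fluorescence with CCF4 substrate in GeneBLAzer FXR-UAS-bla HEK293T cells, after 16 h compound exposure at 37 C. Response scaled between DMSO basal (0%) and chenodeoxycholic acid at 100 uM (100%).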
Sequence of Bile acid receptor (Homo sapiens) (Q96RI1 whole entry, looked up): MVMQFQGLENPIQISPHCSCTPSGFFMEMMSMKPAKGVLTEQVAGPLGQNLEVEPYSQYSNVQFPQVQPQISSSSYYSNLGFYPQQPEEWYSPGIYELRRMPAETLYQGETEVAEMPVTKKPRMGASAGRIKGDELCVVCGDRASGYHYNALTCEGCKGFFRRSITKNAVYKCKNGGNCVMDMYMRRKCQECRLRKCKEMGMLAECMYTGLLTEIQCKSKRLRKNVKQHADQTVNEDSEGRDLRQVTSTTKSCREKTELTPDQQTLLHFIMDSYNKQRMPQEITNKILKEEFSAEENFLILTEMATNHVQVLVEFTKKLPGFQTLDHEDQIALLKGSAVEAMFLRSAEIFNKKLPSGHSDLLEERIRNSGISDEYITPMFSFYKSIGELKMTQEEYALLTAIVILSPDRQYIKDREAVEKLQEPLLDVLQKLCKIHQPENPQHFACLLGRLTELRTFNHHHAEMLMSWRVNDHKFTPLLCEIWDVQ

Test [10] has as its target Glucocorticoid receptor (Homo sapiens) (UniProt P04150). The test can be described thus: qHTS assay for small molecule agonists of glucocorticoid receptor signaling (AID 588532; active means well fitted curve in the direction sought with a large enough effect in the signal ratio, with a control signal flat; the % refers to the signal ratio;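 further: 100% = dexamethasone at 0.1 µM and 0% = DMSO only wells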). Conditions: HeLa MMTV-bla, beta-lactamase ratio, agonist, 18 h; stronger effect = higher value; percent of dexamethasone control, DMSO zero. In short, it runs like this:
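Agonist-mode qHTS: GRE-driven beta-lactamase in HeLa cells exposed 18 h to titrated compounds (up to 92 uM), then CCF4 ratio read after 2 h at RT; Hill-fitted EC50, efficacy relative to 0.1 uM dexamethasone.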

For test [11] the target is unchanged. The test can be described thus: qHTS assay for small molecule antagonists of glucocorticoid receptor signaling (AID 588533; active means well fitted inhibition curve with a large enough effect in the signal ratio, with a control signal flat, not every such curve was filed as active; the % refers to the signal ratio;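 further: cells stimulated with 2 nM dexamethasone as agonist; on the % scale 0 is the no-effect control and ±100 the full control effect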). Conditions: HeLa MMTV-bla, GRE beta-lactamase ratio, antagonist mode, 18 h; series mostly up to 76.8 µM. An outline of the steps: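 Antagonist-mode qHTS: compound titrations added to GRE-bla HeLa cells, then dexamethasone 2 nM final; 18 h, 37 C. CCF4 FRET fluorescence normalized to dexamethasone and DMSO; IC50 from Hill fit.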

Test [12] concerns the target Vitamin D3 receptor (Homo sapiens) (UniProt P11473). Description: qHTS assay for small molecule antagonists of vitamin D receptor signaling (AID 588541; calls by dose curve;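 further: receptor activated by calcitriol during compound treatment; on the % scale 0 is the no-effect control and ±100 the full control effect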). To be noted: HEK293T VDR-UAS-bla, beta-lactamase ratio, antagonist mode; series mostly up to 76.7 µM. An outline of the steps:
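Antagonist-mode beta-lactamase reporter assay: HEK293T VDR-UAS-bla cells were exposed to titrated compound alongside 1-alpha,25-dihydroxyvitamin D3 at 3 nM final for 16 h. Values were normalized to the 50 nM agonist control and DMSO basal, with IC50 and efficacy from Hill equation fits.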

The target is the same in test [13]. Description: qHTS assay for small molecule agonists of vitamin D receptor signaling (AID 588543; calls by dose curve;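 further: 0% = DMSO basal and 100% = reference agonist control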). Conditions: HEK293T VDR-UAS-bla, beta-lactamase ratio, 16 h; series mostly up to 76.8 µM. In short, it runs like this: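 Agonist-mode beta-lactamase reporter: HEK293T VDR-UAS-bla cells in charcoal-stripped 2% FBS, compound series 16 h 37 C, CCF4 2 h RT. EC50 from Hill fit, scaled against DMSO and 50 nM calcitriol control.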

The target in test [14] is Thyroid hormone receptor beta (Homo sapiens) (UniProt P10828). The test can be described thus: qHTS assay for small molecule agonists of thyroid hormone receptor beta signaling (AID 588545; calls by dose curve;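 further: 0% = DMSO only and 100% = 10 nM T3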). Conditions: TR-UAS-bla GripTite HEK 293, beta-lactamase ratio, agonist mode, 18 h, percent of T3 response, DMSO as zero; series mostly up to 76.7 µM. An outline of the steps:
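Efficacy and EC50 values derive from Hill fits of qHTS titration data, normalized to 10 nM T3 and DMSO-only wells. HEK 293 reporter cells were stimulated for 18 hrs at 37 C, with beta-lactamase activity measured by CCF4 fluorescence.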

For test [15] the target is unchanged. Description: qHTS assay for small molecule antagonists of thyroid hormone receptor beta signaling (AID 588547; active means well fitted inhibition curve with a large enough effect in the signal ratio, with a control signal flat, not every such curve was filed as active; the % refers to the signal ratio). To be noted: TR-UAS-bla HEK293, beta-lactamase ratio, antagonist mode, 18 h. In short, it runs like this: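 Inhibition of T3-driven (0.4nM final) beta-lactamase reporter activity was measured over 0.59 nM to 92 uM compound after 18 h at 37 C. The cells were GripTite HEK293 TR-UAS-bla in charcoal/dextran-stripped serum, with CCF4 ratio read-out and IC50 from Hill fits.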

A short description of test [16]: qHTS assay for small molecule agonists of the antioxidant response element (ARE) signaling pathway (AID 651741; active means well fitted activation curve with a large enough effect in the signal ratio; the % refers to the signal ratio; further: potency means the concentration at half of the fitted maximal effect; on activation: % of control where 0% means no effect). Conditions: HepG2 ARE-bla reporter, beta-lactamase FRET ratio, 16 h; series mostly up to 96 µM. An outline of the steps: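 Agonist activity is measured as ARE-driven beta-lactamase expression in a stable HepG2 reporter line, using 16 h compound treatment at 37 C and a FRET substrate fluorescence readout after 2 h.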

Test [17] has as its target Tumor necrosis factor (Homo sapiens) (UniProt P01375). Description: qHTS assay to identify small molecules that stimulate Tumor Necrosis Factor-alpha (TNF-alpha) secretion (AID 651757; active means well fitted curve in the direction sought with a large enough effect in the signal ratio; the % refers to the signal ratio; further: 0% is about no effect). Conditions: Human cells, HTRF 665/615 ratio; series mostly up to 92.2 µM. An outline of the steps: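 THP-1 cells, 3000/well; compound 17 hrs, 37 C; add cryptate/XL665 anti-TNF-alpha antibody pair; 3 hr RT; TR-FRET (HTRF) read of secreted TNF-alpha. Quantitative HTS format.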

The nature of test [18]: qHTS assay for small molecule antagonists of the retinoid-related orphan receptor gamma (ROR-gamma) signaling pathway - cell viability counter screen (AID 720652; active means well fitted curve in the direction sought with a large enough effect in the repeat runs; an effect the other way counts as inactive or inconclusive). To be noted: RORgamma reporter cell line viability counter screen; series mostly up to 92.2 µM. An outline of the steps: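 CHO RORE-LUC/TET-ROR line, 1,000 cells/well, 37 C 5% CO2 5 hr; cpd or DMSO + doxycycline induction, 16 hr. CellTiter-Glo, 30 min RT, luminescence = ATP content.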

The target of test [19] is Nuclear receptor subfamily 1 group I member 2 (Rattus norvegicus) (UniProt Q9R1A7). The test can be described thus: qHTS assay for small molecule activators of the rat pregnane X receptor (rPXR) signaling pathway (AID 651751; call rule not given here; further: 0% is about no effect). Conditions: rPXR reporter cells, luciferase (One-Glo), 24 h.
Sequence of Nuclear receptor subfamily 1 group I member 2 (Rattus norvegicus) (Q9R1A7 whole entry, looked up): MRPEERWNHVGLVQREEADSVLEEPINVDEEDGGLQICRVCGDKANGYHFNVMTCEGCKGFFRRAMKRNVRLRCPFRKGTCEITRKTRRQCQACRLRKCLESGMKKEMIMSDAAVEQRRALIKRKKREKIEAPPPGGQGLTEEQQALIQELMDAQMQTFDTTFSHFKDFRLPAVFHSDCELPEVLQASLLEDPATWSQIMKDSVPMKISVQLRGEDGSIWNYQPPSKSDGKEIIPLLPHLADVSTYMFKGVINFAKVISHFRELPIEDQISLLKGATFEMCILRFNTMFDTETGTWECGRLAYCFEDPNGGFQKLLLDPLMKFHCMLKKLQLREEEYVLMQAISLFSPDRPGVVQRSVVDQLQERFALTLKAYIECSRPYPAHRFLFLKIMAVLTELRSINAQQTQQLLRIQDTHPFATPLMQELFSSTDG
Test [20] is described as follows: qHTS assay for small molecule activators of the human pregnane X receptor (PXR) signaling pathway (AID 720659; call rule not given here; further: 0% is about no effect). To be noted: DPX-2 HepG2 CYP3A4-luciferase, 24 h; series mostly up to 92.3 µM.

Sequence of Thyroid hormone receptor beta (Homo sapiens) (P10828 whole entry, looked up): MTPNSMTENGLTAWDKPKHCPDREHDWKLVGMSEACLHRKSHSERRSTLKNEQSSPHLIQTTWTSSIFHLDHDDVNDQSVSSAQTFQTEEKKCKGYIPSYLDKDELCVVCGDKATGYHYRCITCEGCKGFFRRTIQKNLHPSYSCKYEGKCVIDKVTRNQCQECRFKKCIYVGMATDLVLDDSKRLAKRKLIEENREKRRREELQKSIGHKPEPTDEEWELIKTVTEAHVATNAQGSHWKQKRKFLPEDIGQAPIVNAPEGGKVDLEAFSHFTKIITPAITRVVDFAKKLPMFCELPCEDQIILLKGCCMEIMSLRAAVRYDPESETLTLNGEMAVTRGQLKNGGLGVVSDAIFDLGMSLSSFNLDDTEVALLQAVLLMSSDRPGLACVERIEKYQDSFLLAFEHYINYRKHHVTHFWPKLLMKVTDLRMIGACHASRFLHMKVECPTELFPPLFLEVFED
Sequence of Vitamin D3 receptor (Homo sapiens) (P11473 whole entry, looked up): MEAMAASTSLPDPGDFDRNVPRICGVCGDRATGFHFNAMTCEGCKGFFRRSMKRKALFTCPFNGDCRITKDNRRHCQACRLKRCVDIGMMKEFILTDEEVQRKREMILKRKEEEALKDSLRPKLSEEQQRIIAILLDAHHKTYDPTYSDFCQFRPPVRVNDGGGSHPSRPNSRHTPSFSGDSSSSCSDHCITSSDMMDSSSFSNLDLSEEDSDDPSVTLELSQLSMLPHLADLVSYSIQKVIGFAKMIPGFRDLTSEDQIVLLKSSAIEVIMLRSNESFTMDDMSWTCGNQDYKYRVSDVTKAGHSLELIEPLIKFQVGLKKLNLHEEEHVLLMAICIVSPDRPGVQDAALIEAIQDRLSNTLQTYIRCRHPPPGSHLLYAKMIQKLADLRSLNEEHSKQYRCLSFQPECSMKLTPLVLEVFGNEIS
Sequence of Glucocorticoid receptor (Homo sapiens) (P04150 whole entry, looked up): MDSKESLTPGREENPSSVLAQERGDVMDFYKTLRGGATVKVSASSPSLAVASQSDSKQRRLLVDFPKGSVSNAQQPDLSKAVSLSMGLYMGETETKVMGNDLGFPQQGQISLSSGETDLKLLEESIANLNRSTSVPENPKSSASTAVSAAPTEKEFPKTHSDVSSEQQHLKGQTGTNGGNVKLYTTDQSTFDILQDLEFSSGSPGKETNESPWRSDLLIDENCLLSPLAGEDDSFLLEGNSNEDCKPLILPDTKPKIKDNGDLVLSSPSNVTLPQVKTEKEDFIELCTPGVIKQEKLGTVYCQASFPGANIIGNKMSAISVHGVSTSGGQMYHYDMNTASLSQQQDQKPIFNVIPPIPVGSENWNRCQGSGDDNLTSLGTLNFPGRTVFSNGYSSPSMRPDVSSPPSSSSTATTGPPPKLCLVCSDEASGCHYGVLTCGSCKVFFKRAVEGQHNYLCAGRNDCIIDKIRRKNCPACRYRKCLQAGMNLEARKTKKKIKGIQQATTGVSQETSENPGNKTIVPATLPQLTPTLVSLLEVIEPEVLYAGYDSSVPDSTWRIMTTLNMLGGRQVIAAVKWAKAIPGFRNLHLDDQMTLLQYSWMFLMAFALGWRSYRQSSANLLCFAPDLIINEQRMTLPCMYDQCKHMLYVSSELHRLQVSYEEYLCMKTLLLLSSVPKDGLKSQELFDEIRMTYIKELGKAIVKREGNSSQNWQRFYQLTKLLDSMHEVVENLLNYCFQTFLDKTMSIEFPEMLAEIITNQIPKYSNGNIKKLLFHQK
Sequence of Tumor necrosis factor (Homo sapiens) (P01375 whole entry, looked up): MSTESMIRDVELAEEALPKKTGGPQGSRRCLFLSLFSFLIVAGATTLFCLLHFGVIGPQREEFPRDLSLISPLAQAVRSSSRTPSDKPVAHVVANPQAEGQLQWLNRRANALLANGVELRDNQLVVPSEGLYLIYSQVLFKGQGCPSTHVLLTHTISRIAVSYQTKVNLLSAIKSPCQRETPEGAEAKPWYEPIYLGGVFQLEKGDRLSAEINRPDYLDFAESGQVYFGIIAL
Sequence of Estrogen receptor (Homo sapiens) (P03372 whole entry, looked up): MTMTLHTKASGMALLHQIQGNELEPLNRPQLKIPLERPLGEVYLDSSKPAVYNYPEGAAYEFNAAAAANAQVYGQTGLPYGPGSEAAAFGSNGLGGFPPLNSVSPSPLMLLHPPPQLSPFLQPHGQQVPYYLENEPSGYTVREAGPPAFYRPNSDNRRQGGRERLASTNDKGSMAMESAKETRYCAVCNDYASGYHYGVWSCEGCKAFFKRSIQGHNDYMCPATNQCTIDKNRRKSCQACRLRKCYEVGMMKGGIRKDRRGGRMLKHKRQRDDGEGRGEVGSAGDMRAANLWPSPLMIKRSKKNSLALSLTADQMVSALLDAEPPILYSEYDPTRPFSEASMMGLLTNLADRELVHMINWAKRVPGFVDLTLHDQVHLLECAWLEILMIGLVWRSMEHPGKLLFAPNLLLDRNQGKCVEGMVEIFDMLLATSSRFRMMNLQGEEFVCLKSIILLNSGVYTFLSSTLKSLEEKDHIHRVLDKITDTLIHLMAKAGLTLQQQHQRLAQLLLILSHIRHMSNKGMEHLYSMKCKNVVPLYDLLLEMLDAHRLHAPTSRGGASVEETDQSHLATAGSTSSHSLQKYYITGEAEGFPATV

For `O=C(Cl)/C=C/C(=O)Cl`, in [1], the Potency is over 92 µM. Further, the compound was classed as inactive in [2], in test [12], in test [13], in test [14], in [17] and in test [20]. Further, the Potency entry in [3], in [4], in test [5], in test [6], in test [7] and in test [8] was “inactive” throughout. Further, the Potency entry in [11], in [16] and in test [18] was “inactive” in each case. Also, the figures for the activation in test [9] and in test [10] were 1.15% and 18.2%, respectively. Moreover, in test [15], the activity change % (negative = inhibition) was 2.64%. For the same compound, the max response in test [19] is 0.356%.
As for `O=C(Cl)C(Cl)(Cl)Cl`, in [1], the Potency is over 92 µM. Also, the result in [2], in test [12], in test [13], in test [14], in [17] and in test [20] was inactive. Moreover, the Potency entry in [3], in [4], in test [5], in test [6], in test [7] and in test [8] was “inactive” throughout. Further, the Potency result in test [11], in [16] and in [18] was “inactive” in each case. Moreover, the activation was -1.96% in test [9] and -1.29% in test [10]. The activity change % (negative = inhibition) in test [15] was -5.79%. Also, the max response in test [19] is -0.469%.
`C=C(C)C#N`: the Potency in test [1] is over 92 µM. Besides, the Potency entry in test [3], in [6], in test [8] and in test [18] was “inactive” throughout. Further, the activation in [9] was 0.805% and -0.908%. The outcome in [12], in test [13], in test [14], in test [17] and in [20] was inactive. Further, the activity change % (negative = inhibition) in test [15] is -13.7% and -1.19%. In addition, the max response in test [19] is 2.68% and -1.1%.
On to `ClC(Cl)=C(Cl)Cl`, for which the Potency in test [1] is over 92 µM. Moreover, the compound was classed as inactive in [2], in test [12], in test [13], in test [14], in [17] and in test [20]. The Potency result in test [3], in [4], in test [5], in [6], in [7] and in [16] was “inactive” in each case. Also, the Potency entry in test [18] was “inactive”. Further, the activation in test [9] is 0.975% and -2.66%. Further, the activity change % (negative = inhibition) in test [15] is -10.3% and -3.55%. In test [19], the max response was -0.799% and 2.48%.
`CNc1ccccc1C(=O)O`: the Potency entry in [4] was “inactive”.
For the compound `CC(=O)[O-].CC(=O)[O-].O.O.O.[Pb+2]`, the result in [2], in [14] and in test [17] was inactive. The Potency result in test [3], in [4], in test [5], in test [6], in [7] and in [18] was “inactive” each time. In addition, the activity change % (negative = inhibition) in [15] was -0.227%. Besides, the Potency in [16] was 33.5 µM (active) and 37.6 µM (active).
Regarding `BrCCBr`, the outcome in [2], in test [12], in test [13], in [14], in [17] and in test [20] was inactive. Also, the Potency entry in [3], in test [4], in [5], in test [6], in [7] and in [8] was “inactive” throughout. The Potency entry in test [11], in [16] and in test [18] was “inactive” throughout. Further, the activation in test [10] was 2.21% and 1.87%. In addition, in test [15], the activity change % (negative = inhibition) was -9.28%. Moreover, the max response in [19] was 2.8% and -1.13%.
